# Tb PYK inh: inhibitors of Trypanosoma brucei pyruvate kinase; AID 624173; Potency, µM (highest dose often 76.8 µM), for the others: at the highest dose activity, negative = inhibition, hits mostly inhibitors; Q57TT1; TbPYK enzyme, Kinase-Glo Plus ATP luminescence, 45 min; hit rate 0.12% among 410,000; note: potency is the fitted concentration of half-maximal effect; nearly all actives have a fitted effect of over 50% in size
#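 Luminescence from Kinase-Glo Plus, added after a 45-minute room-temperature reaction, served as the end-point read-out. The enzyme and substrate were preincubated with compound before ADP (130 uM final) initiated turnover. Concentration-effect curves came from normalized qHTS data.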
# FMDV inh: blocks foot and mouth disease virus | AID 1159524 | Potency, µM (doses to about 57.9 µM), inactives show at the highest dose activity change, negative = inhibition, hits mostly inhibitors | FMDV antiviral cell-based qHTS | hit rate 1.2% among 410,000; calls by dose curve; tested in HEK293T cells; note: read-out not given here; potency is the fitted concentration of half-maximal effect; nearly all actives have a fitted effect of over 45% in size
# Sm TGR inh: S. mansoni TGR enzyme inhibition; Q962Y6; purified TGR, DTNB reduction, TNB absorbance 405 nm; Potency, µM (highest dose often 114 µM), for inactives: at the highest dose activity change, negative = inhibition, hits mostly inhibitors; hit rate 3% among 360,000; AID 485364; note: potency is the fitted concentration of half-maximal effect; nearly all actives have a fitted effect of over 60% in size
#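 Kinetic colorimetric format: TGR-catalysed, NADPH-driven DTNB reduction monitored via TNB absorbance. Enzyme dispensed at 20 nM; compound exposure 15 min at room temperature before reaction start.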
# RE007 growth inh: less growth of the S. pombe RE007 Vpr strain; S. pombe RE007 Vpr strain, BacTiter-Glo ATP luminescence, 24 h; Potency, µM (series often up to 92.2 µM), inactives show at the top dose activity change, negative = less growth, most hits filed as inhibitors; hit rate 0.21% among 360,000; AID 651644; active = well fitted falling curve with a large enough effect; inconclusive = small, poorly fitted or top-dose-only effect; inactive = no such curve, though single readings can be large or run the other way; note: potency is the fitted concentration of half-maximal effect; nearly all actives have a fitted effect of over 50% in size
#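 Fission yeast strain RE007, carrying one chromosomally integrated HIV-1 vpr copy, was seeded at OD 0.01 in PMG+AL medium with 23 nL pinned compound. After 24 h at 30 °C and 99% humidity, viability was read by BacTiter-Glo luminescence.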
# HCMV antiviral: blocks human cytomegalovirus replication | HFF cells, HCMV-luciferase reporter, 72 h; hits give low values | hit rate 4.5% among 410,000 | activity change, negative = inhibition, % at 57.5 µM; in the data active = activity change below about -60%; inconclusive = no clear call, values can overlap the other calls; inactive = above about -39%
#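 Luciferase read-out from HCMV-luciferase-infected HFFs (MOI 1 PFU/cell) 72 h post infection at 37C; compounds added after 16 h cell attachment; activity normalized between buffer-only basal and Salinomycin (10uM) inhibitor controls.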
# FBPA Giardia inh: Giardia lamblia aldolase inhibition; A8B2U2; purified Giardia FBPA; Potency, µM (top dose mostly 59.6 µM), inactives show at the top dose activity, negative = inhibition, actives largely listed as inhibitors; hit rate 0.71% among 290,000; note: potency is the fitted concentration of half-maximal effect; nearly all actives have a fitted effect of over 55% in size
# Target sequence (A8B2U2 whole entry, looked up): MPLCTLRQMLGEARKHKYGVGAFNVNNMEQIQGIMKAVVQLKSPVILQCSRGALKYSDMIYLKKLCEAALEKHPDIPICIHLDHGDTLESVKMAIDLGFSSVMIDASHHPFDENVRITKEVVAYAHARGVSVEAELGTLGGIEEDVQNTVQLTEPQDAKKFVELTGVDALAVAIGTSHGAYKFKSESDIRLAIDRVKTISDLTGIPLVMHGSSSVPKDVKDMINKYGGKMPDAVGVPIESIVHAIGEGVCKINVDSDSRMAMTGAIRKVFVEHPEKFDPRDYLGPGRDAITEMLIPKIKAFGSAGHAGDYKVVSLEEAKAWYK
#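 Giardia FBPA (40 nM reagent) was preincubated 10 min at RT with compound (up to 57.5 uM final), then substrate plus GAPDH/TPI/NAD/arsenate coupling system with diaphorase/resazurin was added; resorufin fluorescence (525/598 nm) was read after 20 min.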
# Active calls of the source: *; u = inconclusive; x = not tested or not shown; [ ] = another dose, or the depositor's remark. Rows were chosen to be rich in hits. Some 7.7% of all compounds tested hit in one or more screens of this group. Unless noted, calls come from the whole dose curve; as a rule, active = well fitted curve in the direction sought with a large enough effect; inconclusive = small, poorly fitted or top-dose-only effect, or another doubt; inactive = no such curve, though single readings can be large; an effect the other way counts as inactive or inconclusive. % is set by controls: 0 for no effect and ±100 for the full control effect.
SMILES,Tb PYK inh,FMDV inh,Sm TGR inh,RE007 growth inh,HCMV antiviral,FBPA Giardia inh
O=C1CCCc2cc3c(cc21)CC1(C3)Cc2cc3c(cc2C1)C(=O)CCC3,-4%,u,10%,x,-81*,3%
C[C@@H]1NC(=O)/C(=C\c2ccccc2Br)NC1=O,-1%,13%,8%,-15%,-102*,2%
Cc1ccc(-n2c(SCc3ccccc3C)nc3[nH]ncc3c2=O)cc1C,-3%,-21%,7%,x,-4,x
CCCC(=O)NCCc1c2n(c3ccc(OC)cc13)CCCc1ccccc1-2,x,x,x,x,x,-7%
CC(C)CN(C(=O)COC(=O)c1ccc([N+](=O)[O-])s1)c1c(N)n(Cc2ccccc2)c(=O)[nH]c1=O,-1%,u,u,-17%,3,x
CC[C@H](C)[C@H](NC(=O)[C@H](Cc1ccc(O)cc1)NC(=O)[C@@H]1CCCN1C(=O)[C@H](CCCN=C(N)N)NC(=O)[C@H](CCCN=C(N)N)NC(=O)[C@@H]1CCCN1C(=O)[C@H](CCCCN)NC(=O)[C@H](CC(N)=O)NC(=O)[C@H](CCC(N)=O)NC(=O)[C@H](Cc1ccc(O)cc1)NC(=O)[C@H](CC(C)C)NC(=O)[C@@H]1CCC(=O)N1)C(=O)N[C@@H](CC(C)C)C(=O)O,x,x,x,x,x,0%
CCN(CCCNC(=O)c1cc2cc3cc(C)ccc3nc2s1)c1cccc(C)c1,4%,34%,5%,x,17,x
CC1CCCCC1NC(=S)NC(=O)c1cccs1 (configuration not stated),-8%,8%,22µM*,-20%,-32,-7%
O=C(CCCCN1CCCCC1)c1ccccc1,2%,15%,x,1%,15,x
Cc1ccc(NC2=CC(=O)C(=O)c3ccccc32)c(C)c1,2%,u,-20%,3%,-96*,x
CNC(=O)c1ccccc1C1(O)c2ccccc2CCc2ccccc21,x,x,x,x,13,x
OCc1ccccc1O,-3%,-11%,x,x,x,5%
Cc1ccc(S(=O)(=O)Nc2cccc3cccnc23)c([N+](=O)[O-])c1,-9%,u,2%,1%,-98*,-30%
CCCN1C(=O)CC[C@@H](S(=O)(=O)c2ccccc2)[C@@H]1c1ccc(OC)cc1,x,x,x,x,-11,x
O=C(NN=C(c1ccccc1)c1ccccn1)c1ccccc1,-6%,-14%,x,u,-98*,x
Cc1ccccc1N1CC(C(=O)O)CC1=O (configuration not stated),5%,24%,0%,-7%,-85*,-2%
O=C(Cn1nc(Cc2ccncc2)c2ccccc2c1=O)Nc1cccc(C(F)(F)F)c1,-5%,-27%,1%,x,-38,x
Cc1ccc(C(=O)Nc2sc3c(c2C(=O)O)CCCC3)o1,-4%,22%,-5%,-17%,-62*,x
COCCN(C(=O)c1csnn1)C(C(=O)NC1CCCCC1)c1ccccc1 (configuration not stated),-5%,-7%,-6%,-7%,42,3%
Cc1ccccc1N(C)C(=O)c1noc2c1COc1ccccc1-2,u,4%,0%,x,u,x
Cc1ccc(CN(C(=O)c2ccc(C(C)(C)C)cc2)c2ccccn2)o1,0%,28%,-5%,x,-36,x
CCc1c(C)c(C#N)c2nc3ccccc3n2c1NCCCN(C)C,2%,-12%,x,10%,1,x
N=c1c(C(=O)NCC2CCCO2)cc2c(=O)n3ccccc3nc2n1Cc1ccccc1Cl (configuration not stated),-1%,-23%,-15%,-5%,-101*,x
CC(=O)Nc1ccc(S(=O)(=O)Nc2ccccn2)cc1,-9%,-11%,3%[57.1 µM],17%,30,3%
S=C(Nc1ccccc1)Nc1ccc(OCc2ccc(Cl)cc2Cl)cc1,0%,0.32µM*,1%,-8%,-80*,-1%
COc1ccc(CCNC(=O)c2ccc(CS(=O)(=O)c3ccc(Cl)cc3)o2)cc1OC,-5%,16µM*,-29%,9%,u,-3%

# Assay outcomes from PubChem.
